The values below come from PubChem BioAssay (Tox21).

SMILES strings stand for the structures. Inconclusive results are not listed. A call without a number means that no potency is given here. Calls of active or inactive are those of the source. Calls follow the shape of the full dose curve.
Potency is read from the fitted curve at half-maximal effect.

The nature of the assay: p53 small molecule agonists, cell-based qHTS assay with human liver microsomes: qHTS cell viability counter screen (AID 1963579). Also: nearly all actives have a fitted effect of over 45% in size. The conditions noted are these: p53RE-bla HCT-116 viability, ATP luminescence, 16 h, HLM; series mostly up to 66 µM. The source says: National Center for Advancing Translational Sciences [NCATS]
Division of Preclinical Innovation [DPI]
U.S. Environmental Protection Agency [EPA]
National Institutes of Environmental Health Sciences [NIEHS]
National Toxicology Program [NTP]
U.S. Food and Drug Administration [FDA]
p53, a tumor suppressor protein, is activated following cellular insult, including DNA damage and other cellular stresses. The activation of p53 regulates cell fate by inducing DNA repair, cell cycle arrest, apoptosis, or cellular senescence. The activation of p53, therefore, is a good indicator of DNA damage and other cellular stresses. […] The activation of the reporter gene under culture conditions can be detected by fluorescence intensity. This cell line was used to screen the Tox21 10K compound library in the condition of presence of human liver microsomes and to identify agonists that activate the p53 signaling pathway after in vitro metabolic activation (Ooka et al., Archive of Toxicology 96:1975-1987, 2022).
Tox21 Assay Protocol Summary:
The p53RE-bla cells were dispensed at 4,000cells/3ul/well in 1536-well black-clear bottom plates. After the assay plates were incubated at 37 C, 5% CO2 incubator for 5 hours, 23 nL of compounds dissolved in DMSO, positive controls or DMSO only was transferred to the assay plate. Following compound addition, 3 uL of human liver microsomes (XenoTech, Kansas City, KS) at final concentration of 0.5 mg/mL and 1uL of B-Nicotinamide adenine dinucleotide 2'-phosphate (NADPH) at final concentration of 0.5 mg/mL were transferred to the assay plate. The plates were incubated at 37 C for 16 hours. 1 uL of LiveBLAzer detection mixture was added to each well and the plates were incubated at room temperature in the dark for 2 h. Fluorescence intensity at 460 and 530 nm emission and 405 nm excitation were measured by an Envision plate reader. For cell viability readout that measures cytotoxicity, 4 ul/well of CellTiter-Glo reagent was added into the assay plates using a Flying Reagent Dispenser. After 30 min incubation at room temperature, the luminescence intensity in the plates was measured using a ViewLux plate reader.
`O=S(=O)(c1ccc(Cl)cc1)c1ccc(Cl)cc1`: the Potency entry is “inactive”.
In the case of `COc1c2c(cc3c1OCO3)CCN(C)C2`, the Potency entry was “inactive”.
Under `CC(Cc1ccc(C(C)(C)C)cc1)CN1C[C@@H](C)O[C@@H](C)C1` (stereo not given in full) stands “inactive”; under `CCc1cc(OC)c(C[C@H](C)N)cc1OC`, “inactive”.
On to `O=C1NC(=O)C(=O)C(=O)N1`, for which the Potency result is “inactive”.
With `COP(=O)(OC)OC(Br)C(Cl)(Cl)Br` (stereo not given) the entry was “inactive”.
Take `CON(C)C(=O)Nc1ccc(Br)c(Cl)c1`: the Potency entry is “inactive”.
Under `ClC(Cl)C(Cl)Cl` stands “inactive”; under `NC1CCC(CC2CCC(N)CC2)CC1` (stereo not given), “inactive”; under `CCN[C@H](C)Cc1cccc(C(F)(F)F)c1`, “inactive”.
Regarding `NCCCNCCCN`, the Potency entry is “inactive”.
As to `NC(=O)CI`, the Potency result was “inactive”.
Turning to `CN(N=O)c1ccc([N+](=O)[O-])cc1`, the Potency entry was “inactive”.
As for `N=C(N)[Se]`, the Potency result was “inactive”.
For `CC1(C)CCC(Cc2ccc(Cl)cc2)C1(O)Cn1cncn1` (stereo not given), the Potency was 45.8 µM (active).
With `Nc1ccc([N+](=O)[O-])cc1[N+](=O)[O-]`, the Potency entry is “inactive”.
With `C[N+]1(C)[C@@H]2CC[C@H]1CC(OC(=O)C(CO)c1ccccc1)C2` (stereo not given in full) the entry was “inactive”.
In the case of `CCCCc1c(C)nc(NCC)nc1OS(=O)(=O)N(C)C`, the Potency result is “inactive”.
With `Nc1ccc([N+](=O)[O-])cc1Cl`, the Potency entry was “inactive”.
With `CC(O)C#N` (stereo not given) the entry was “inactive”; with `ClC(Cl)=C(Cl)Cl`, “inactive”; with `CC[C@]1(O)CC[C@H]2[C@@H]3CCC4=CCCC[C@@H]4[C@H]3CC[C@@]21C`, “inactive”.
Turning to `O=C(O)C(Br)CBr` (stereo not given), the Potency result was “inactive”.
For `C[C@@H]1CC[C@H]2[C@@H](C)C(=O)O[C@@H]3O[C@@]4(C)CC[C@@H]1[C@]32OO4`, the Potency result is “inactive”.
Under `CC(C)(O)c1cnn2c(-c3ccc(F)c(-c4c(F)cccc4C#N)c3)cnc2n1` stands “inactive”.
Under `ClCCCN1CCN(c2cccc(Cl)c2)CC1` stands “inactive”; under `CCN(CC)C(=O)[C@@H]1C=C2c3cccc4[nH]cc(c34)C[C@H]2N(C)C1`, “inactive”.
For `CN[C@@H](C)[C@H](O)c1ccccc1`, the Potency result was “inactive”.
Turning to `COP(=O)(OC)O/C(=C\Cl)c1cc(Cl)c(Cl)cc1Cl`, the Potency result is “inactive”.
Regarding `CCSCc1ccccc1OC(=O)NC`, the Potency result was “inactive”.
Under `CN1[C@@H]2CC[C@H]1CC(OC(=O)c1cc(Cl)cc(Cl)c1)C2` (stereo not given in full) stands “inactive”; under `CCCCN(N=O)C(=N)N[N+](=O)[O-]`, “inactive”; under `CCC(Cl)CCl` (stereo not given), “inactive”.
Turning to `O=C(O)CBr`, the Potency entry was “inactive”.
Take `NNC(=O)c1cccnc1`: the Potency entry is “inactive”.
Consider `CC(C)(c1ccc(O)c(-c2ccccc2)c1)c1ccc(O)c(-c2ccccc2)c1`, for which the Potency was 18.2 µM (active).
Under `CCCCC(CC)COC(=O)OOC(C)(C)C` (stereo not given) stands “inactive”; under `Cc1nc(N(C)C)nc(OC(=O)N(C)C)c1C`, “inactive”.
For `Nc1cc2c3c(c1)C(c1ccccc1)=N[C@@H](NC(=O)c1cccnc1)C(=O)N3CC2`, the Potency result was “inactive”.
Take `COP(=O)(OC)O/C(=C/Cl)c1cc(Cl)c(Cl)cc1Cl`: the Potency result is “inactive”.
